Measurements as given in PubChem BioAssay (Tox21).
Results filed as inconclusive are left out. A call without a number means that no potency is given here. Calls of active or inactive are those of the source. Unless noted, calls follow the shape of the dose curve; as a rule, active = well fitted curve in the direction sought with a large enough effect in the repeat runs; inconclusive = weak or mixed curves; inactive = no such curve, though single readings can be large; an effect the other way counts as inactive or inconclusive.

Key:
[1] = qHTS assay to identify aromatase inhibitors - cell viability counter screen (AID 743084);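 also: cells stimulated with testosterone during compound exposure; nearly all actives have a fitted effect of over 55% in size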
[2] = target: Aryl hydrocarbon receptor (Homo sapiens) (UniProt P35869); assay: qHTS assay to identify small molecule that activate the aryl hydrocarbon receptor (AhR) signaling pathway (AID 743085); also: nearly all actives have a fitted effect of over 15% in size; also: potency is read from the fitted curve at half-maximal effect;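 as to activation: HG2L7.5c1 human HepG2 liver cells with stably integrated DRE-driven firefly reporter; series mostly up to about 70 µM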
How it was run: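 A multiplexed format paired cell viability (CellTiter-Fluor fluorescence) with AhR-dependent luciferase output (ONE-Glo luminescence) in the same wells of HepG2 DRE-luc cells after 24 h compound exposure at 37C.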

[3] = qHTS assay to identify small molecule that activate the aryl hydrocarbon receptor (AhR) signaling pathway - cell viability counter screen (AID 743086);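 also: HepG2 liver cells carrying the AhR DRE luciferase reporter; series mostly up to about 70 µM; nearly all actives have a fitted effect of over 45% in size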
How it was run: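 HepG2-AhR-luc (HG2L7.5c1) cells, 4000/well, were preincubated 5 h at 37C, exposed to compound in qHTS format for 24 hr at 37C, then given CellTiter-Fluor for 30 min; viability was read as fluorescence in the reporter wells.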

[4] = target: Peroxisome proliferator-activated receptor gamma (Homo sapiens) (UniProt P37231); assay: qHTS assay to identify small molecule agonists of the peroxisome proliferator-activated receptor gamma (PPARg) signaling pathway (AID 743094; active = well fitted activation curve with a large enough effect in the signal ratio in the repeat runs, not every such curve was filed as active; the % refers to the signal ratio)
How it was run: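 Agonism was assessed in a beta-lactamase reporter system, HEK293H cells with a stably integrated UAS-bla construct under PPARg control; the 17 h treatment at 37C preceded a 1 h room-temperature FRET substrate read.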

[5] = target: Peroxisome proliferator-activated receptor gamma (Homo sapiens) (UniProt P37231); assay: qHTS assay to identify small molecule antagonists of the peroxisome proliferator-activated receptor gamma (PPARg) signaling pathway (AID 743191; calls by dose curve; also: series mostly up to about 63 µM; nearly all actives have a fitted effect of over 30% in size)
How it was run: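 GeneBLAzer PPARg UAS-bla HEK293H cells carrying a UAS-driven beta-lactamase reporter were plated at 3000 cells/well, preincubated 5 h at 37C, then given compound for 17 h at 37C; LiveBLAzer B/G FRET substrate was read after 1 h at room temperature.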

[6] = qHTS assay for small molecule agonists of the antioxidant response element (ARE) signaling pathway (AID 743202; active = well fitted activation curve with a large enough effect in the signal ratio in the repeat runs, not every such curve was filed as active; the % refers to the signal ratio)
How it was run: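 Steps: seed ARE-bla HepG2 cells (2,000/well); incubate 5 h at 37 C; add compounds by pin tool; incubate 16 h at 37 C; add FRET substrate; read fluorescence after 2 h at RT.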

[7] = qHTS assay for small molecule agonists of the antioxidant response element (ARE) signaling pathway - cell viability counter screen (AID 743203; calls by dose curve; also: nearly all actives have a fitted effect of over 55% in size)
How it was run: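 ATP content via CellTiter-Glo luminescence served as the viability measure. Cells: ARE-bla HepG2, 2,000 per well. Exposure: 16 hrs, 37C/5% CO2.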

[8] = qHTS assay for small molecule activators of the heat shock response signaling pathway - cell viability counter screen (AID 743209); also: nearly all actives have a fitted effect of over 50% in size
How it was run: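 Compounds dissolved in DMSO were added to overnight-plated HSE-bla HeLa cells and left 5 h at 37 C. Cell viability was quantified by luminescence using CellTiter-Glo.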

[9] = qHTS assay to identify small molecule antagonists of the peroxisome proliferator-activated receptor gamma (PPARg) signaling pathway - cell viability counter screen (AID 743194); also: nearly all actives have a fitted effect of over 55% in size
How it was run: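 PPARg-UAS-bla HEK293H cells were plated, rested 5 h at 37 C, then treated with compounds plus rosiglitazone (50 nM final) for 17 h at 37 C; viability was then read by CellTiter-Glo luminescence after 30 min at room temperature.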

[10] = qHTS assay for small molecule activators of the heat shock response signaling pathway (AID 743210; active = well fitted activation curve with a large enough effect in the signal ratio in the repeat runs, with a control signal flat, not every such curve was filed as active; the % refers to the signal ratio;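 also: HeLa cells with beta-lactamase reporter driven by heat shock elements; series mostly up to about 63 µM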)
How it was run: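 Activation of heat shock element-controlled beta-lactamase expression is measured in HeLa cells by LiveBLAzer FRET fluorescence, with compound exposure lasting 5 h at 37 C and substrate loading 2.5 h at room temperature.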

Peroxisome proliferator-activated receptor gamma (Homo sapiens), sequence (P37231 whole entry, looked up): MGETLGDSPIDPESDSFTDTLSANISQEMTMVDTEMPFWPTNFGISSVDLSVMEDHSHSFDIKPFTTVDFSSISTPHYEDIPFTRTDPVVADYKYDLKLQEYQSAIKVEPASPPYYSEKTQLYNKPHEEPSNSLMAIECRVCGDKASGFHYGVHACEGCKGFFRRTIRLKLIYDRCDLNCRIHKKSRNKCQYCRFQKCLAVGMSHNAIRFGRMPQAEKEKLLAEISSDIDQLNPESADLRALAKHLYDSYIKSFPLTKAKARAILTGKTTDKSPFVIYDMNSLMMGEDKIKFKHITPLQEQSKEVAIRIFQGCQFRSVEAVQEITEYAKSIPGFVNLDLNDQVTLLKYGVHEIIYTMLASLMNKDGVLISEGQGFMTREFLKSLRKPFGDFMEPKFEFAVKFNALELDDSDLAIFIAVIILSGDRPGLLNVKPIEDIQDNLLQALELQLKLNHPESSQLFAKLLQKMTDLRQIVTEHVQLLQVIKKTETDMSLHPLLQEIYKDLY
Aryl hydrocarbon receptor (Homo sapiens), sequence (P35869 whole entry, looked up): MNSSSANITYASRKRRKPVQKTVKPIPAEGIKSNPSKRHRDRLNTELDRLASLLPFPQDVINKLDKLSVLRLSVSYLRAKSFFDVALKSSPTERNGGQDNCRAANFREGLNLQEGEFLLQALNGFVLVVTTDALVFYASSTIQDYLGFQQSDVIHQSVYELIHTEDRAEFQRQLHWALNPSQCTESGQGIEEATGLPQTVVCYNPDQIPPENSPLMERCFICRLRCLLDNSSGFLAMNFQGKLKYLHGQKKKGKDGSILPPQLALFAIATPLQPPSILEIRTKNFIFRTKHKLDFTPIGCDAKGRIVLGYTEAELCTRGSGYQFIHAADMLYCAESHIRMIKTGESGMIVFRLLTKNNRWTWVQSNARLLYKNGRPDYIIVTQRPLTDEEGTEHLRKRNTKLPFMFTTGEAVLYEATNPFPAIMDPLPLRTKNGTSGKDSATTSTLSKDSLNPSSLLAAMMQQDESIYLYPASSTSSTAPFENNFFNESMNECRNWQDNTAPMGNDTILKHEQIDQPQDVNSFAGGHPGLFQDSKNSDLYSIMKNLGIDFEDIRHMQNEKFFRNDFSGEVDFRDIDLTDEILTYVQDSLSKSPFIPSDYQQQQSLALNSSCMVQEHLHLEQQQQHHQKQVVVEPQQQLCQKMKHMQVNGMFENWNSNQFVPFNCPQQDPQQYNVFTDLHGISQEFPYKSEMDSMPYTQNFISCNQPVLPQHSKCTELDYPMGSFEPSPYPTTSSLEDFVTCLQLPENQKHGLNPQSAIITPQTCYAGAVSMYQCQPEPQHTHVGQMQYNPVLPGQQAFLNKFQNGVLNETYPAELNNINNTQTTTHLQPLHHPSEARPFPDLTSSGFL

SMILES | Potency [1] | Potency [2] | Potency [3] | outcome [4] | Potency [5] | Potency [6] | outcome [7] | outcome [8] | outcome [9] | outcome [10]
CCC(C=O)CC | inactive | inactive | inactive | inactive | inactive | inactive | inactive | inactive |  | 
C=C(C)C1CCC(C)(O)CC1 (stereo unspecified) | inactive | inactive | inactive | inactive | inactive |  |  | inactive | inactive | 
CCOC(=O)c1ccc(OC(=O)CCCCCN=C(N)N)cc1 | inactive | inactive | inactive | inactive | inactive |  | inactive | inactive |  | inactive
OC[C@H](Cc1cccc(O)c1)[C@H](CO)Cc1cccc(O)c1 | inactive | inactive | inactive | inactive | inactive |  |  | inactive | inactive | 
CCCCCCCCSCC | inactive | inactive | inactive | inactive |  |  | inactive | inactive | inactive | inactive
CC[C@H](C)C(=O)O[C@H]1C[C@H](O)C=C2C=C[C@H](C)[C@H](CC[C@@H](O)C[C@@H](O)CC(=O)O)[C@H]21 | inactive | inactive | inactive | inactive |  |  | inactive | inactive | inactive | inactive
Nc1cccc(O)c1 | inactive | 35.4 µM (active) | inactive | inactive |  | inactive | inactive | inactive | inactive | inactive
CC(=O)OC(C)OC(=O)C(C)c1ccc(-c2ccccc2)c(F)c1 (stereo unspecified) | inactive | inactive | inactive | inactive |  | inactive | inactive | inactive | inactive | inactive
C[Si](C)(C)C | inactive | inactive | inactive | inactive |  |  |  | inactive |  | inactive
COC(=O)c1ccccc1C(=O)c1ccc(OCCN2CCCCC2)cc1 | inactive | inactive | inactive | inactive |  | inactive | inactive | inactive | inactive | inactive
N#Cc1ccc(C(=O)O)cc1 | inactive | inactive | inactive | inactive |  | inactive | inactive | inactive | inactive | inactive
OCCC(F)(F)C(F)(F)C(F)(F)C(F)(F)C(F)(F)C(F)(F)C(F)(F)C(F)(F)F | inactive | inactive | inactive |  |  | inactive | inactive | inactive | inactive | inactive
